From ChEMBL document CHEMBL3988442, “University of Dundee, Small-Polar-MMV Screening Library” (2021)
For some of these results: Measured potencies and affinities stand elsewhere.

Assays:
Design in all cases: scale not given: direction of the effect not stated beside the values
[1] = molecular target: Protein translocase subunit SecA (Escherichia coli (strain K12)) (UniProt P10408); test: Assay to Identify E. coli SecA ATPase Inhibitors; assay type: functional; conditions: 30 µM
[2] = molecular target: T1, Ubiquitin-activating enzyme e1, putative (Leishmania donovani (strain BPK282A1)) (UniProt E9BSI1); test: Leishmania donovani Ubiquitin Activating Enzyme (LdE1); assay type: functional; conditions: 30 µM
T1 sequence (whole entry): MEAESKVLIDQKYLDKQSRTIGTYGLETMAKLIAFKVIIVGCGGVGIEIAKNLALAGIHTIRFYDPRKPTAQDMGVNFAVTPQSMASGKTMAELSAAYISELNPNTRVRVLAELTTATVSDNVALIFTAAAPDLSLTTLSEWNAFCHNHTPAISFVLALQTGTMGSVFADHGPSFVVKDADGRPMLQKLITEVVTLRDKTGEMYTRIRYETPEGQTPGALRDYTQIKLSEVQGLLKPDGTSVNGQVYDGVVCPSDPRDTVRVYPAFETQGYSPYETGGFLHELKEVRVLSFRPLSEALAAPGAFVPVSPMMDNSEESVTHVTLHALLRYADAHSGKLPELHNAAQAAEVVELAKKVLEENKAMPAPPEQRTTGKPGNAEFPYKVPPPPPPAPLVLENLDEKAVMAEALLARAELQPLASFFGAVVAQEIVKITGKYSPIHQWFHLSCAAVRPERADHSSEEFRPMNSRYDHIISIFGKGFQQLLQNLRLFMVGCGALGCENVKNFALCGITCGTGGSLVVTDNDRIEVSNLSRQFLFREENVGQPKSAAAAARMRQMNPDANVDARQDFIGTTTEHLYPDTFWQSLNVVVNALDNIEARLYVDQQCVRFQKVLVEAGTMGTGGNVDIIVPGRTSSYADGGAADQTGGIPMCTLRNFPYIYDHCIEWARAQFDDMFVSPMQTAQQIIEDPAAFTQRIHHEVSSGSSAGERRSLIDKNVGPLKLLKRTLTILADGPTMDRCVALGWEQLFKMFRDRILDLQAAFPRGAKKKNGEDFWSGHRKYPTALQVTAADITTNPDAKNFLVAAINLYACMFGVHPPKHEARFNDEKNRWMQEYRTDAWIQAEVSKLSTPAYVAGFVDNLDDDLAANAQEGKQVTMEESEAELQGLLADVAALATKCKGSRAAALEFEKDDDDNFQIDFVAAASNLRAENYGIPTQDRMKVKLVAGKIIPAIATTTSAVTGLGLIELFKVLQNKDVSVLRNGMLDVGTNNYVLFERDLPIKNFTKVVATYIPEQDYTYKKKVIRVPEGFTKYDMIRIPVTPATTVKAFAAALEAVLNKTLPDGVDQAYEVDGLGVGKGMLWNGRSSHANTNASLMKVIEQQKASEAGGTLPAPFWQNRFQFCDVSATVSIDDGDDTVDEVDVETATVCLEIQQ

[3] = molecular target: AMP-activated protein kinase, AMPK (Homo sapiens) (UniProt P54646+O43741+P54619+Q9UGJ0+Q9Y478+Q13131+Q9UGI9); test: AMP-dependent Kinase enzyme assay. An in vitro enzyme assay that detects ADP turnover that is directly proportional to AMPK activity. This uses naive AMPK that is activated during the assay with MK-8722; assay type: functional; conditions: 30 µM
[4] = molecular target: Sialic acid-binding Ig-like lectin 9 (Homo sapiens) (UniProt Q9Y336); test: Hs-Siglec9 ALPHAscreen SOP 20170721; conditions: 10 µM
Chain of Sialic acid-binding Ig-like lectin 9 (Homo sapiens) (Q9Y336 whole entry): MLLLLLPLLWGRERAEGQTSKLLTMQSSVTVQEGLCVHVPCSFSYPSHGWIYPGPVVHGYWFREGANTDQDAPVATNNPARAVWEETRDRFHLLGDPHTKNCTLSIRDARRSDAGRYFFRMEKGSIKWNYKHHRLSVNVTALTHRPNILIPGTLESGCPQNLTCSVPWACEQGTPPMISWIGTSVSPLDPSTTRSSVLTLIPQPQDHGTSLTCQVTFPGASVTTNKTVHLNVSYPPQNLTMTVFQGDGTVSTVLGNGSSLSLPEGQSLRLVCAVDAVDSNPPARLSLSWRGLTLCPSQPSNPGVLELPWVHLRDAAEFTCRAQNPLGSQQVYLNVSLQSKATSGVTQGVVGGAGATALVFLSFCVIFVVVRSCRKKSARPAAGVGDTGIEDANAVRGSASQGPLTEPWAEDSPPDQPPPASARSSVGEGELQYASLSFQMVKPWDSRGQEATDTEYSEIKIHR

Trypanosoma cruzi = test: Trypanosoma cruzi phosphomannomutase and mannose-1-phosphate guanylyltransferase assay; assay type: functional; conditions: 10 µM
[5] = molecular target: T2, Arginase-2, mitochondrial (Homo sapiens) (UniProt P78540); test: in vitro enzyme assay to detect the production of urea directly proportional to the activity of Arginase II; assay type: functional; conditions: 33.3 µM; further: in the data most compounds retested in dose-response had high values
T2 sequence (whole entry): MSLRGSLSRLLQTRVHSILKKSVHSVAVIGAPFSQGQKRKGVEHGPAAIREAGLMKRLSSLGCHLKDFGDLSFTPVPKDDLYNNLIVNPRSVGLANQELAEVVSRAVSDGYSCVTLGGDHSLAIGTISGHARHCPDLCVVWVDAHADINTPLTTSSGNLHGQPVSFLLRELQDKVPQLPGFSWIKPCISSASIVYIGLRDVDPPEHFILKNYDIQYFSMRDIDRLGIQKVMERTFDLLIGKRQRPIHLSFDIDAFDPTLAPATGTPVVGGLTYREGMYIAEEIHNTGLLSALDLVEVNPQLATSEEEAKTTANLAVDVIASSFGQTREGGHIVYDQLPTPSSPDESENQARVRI

[6] = molecular target: T3, Proteasome subunit beta (Trypanosoma cruzi) (UniProt O96673); test: Trypanosoma cruzi proteasome chymotrypsin-like activity (TcProtChymo) assay.; further: in the data most compounds retested in dose-response had high values; assay type: functional; conditions: 9.37 µM
T3 sequence (whole entry): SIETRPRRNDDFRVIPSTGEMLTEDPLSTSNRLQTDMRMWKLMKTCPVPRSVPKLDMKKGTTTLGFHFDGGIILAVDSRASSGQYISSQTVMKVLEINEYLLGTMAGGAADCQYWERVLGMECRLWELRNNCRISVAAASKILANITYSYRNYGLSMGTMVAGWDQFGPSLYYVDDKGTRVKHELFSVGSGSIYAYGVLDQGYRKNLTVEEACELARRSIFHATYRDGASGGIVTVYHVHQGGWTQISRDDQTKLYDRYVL

Homo sapiens = species on record: Homo sapiens; test: To identify inhibition of the IFN signalling (Jak-Stat) pathway via expression of an eGFP reporter gene under the control of an IFN-stimulated response element (ISRE) containing MxA promoter.; assay type: functional; conditions: 30 µM
[7] = molecular target: T4, Tyrosyl-tRNA synthetase, putative (Trypanosoma cruzi (strain CL Brener)) (UniProt Q4DSP6); test: Trypanosoma cruzi tyrosyl tRNA synthetase (TcYRS) _High Tyrosine SOP; assay type: functional; conditions: 30 µM; further: in the data most compounds retested in dose-response had high values
T4 sequence (whole entry): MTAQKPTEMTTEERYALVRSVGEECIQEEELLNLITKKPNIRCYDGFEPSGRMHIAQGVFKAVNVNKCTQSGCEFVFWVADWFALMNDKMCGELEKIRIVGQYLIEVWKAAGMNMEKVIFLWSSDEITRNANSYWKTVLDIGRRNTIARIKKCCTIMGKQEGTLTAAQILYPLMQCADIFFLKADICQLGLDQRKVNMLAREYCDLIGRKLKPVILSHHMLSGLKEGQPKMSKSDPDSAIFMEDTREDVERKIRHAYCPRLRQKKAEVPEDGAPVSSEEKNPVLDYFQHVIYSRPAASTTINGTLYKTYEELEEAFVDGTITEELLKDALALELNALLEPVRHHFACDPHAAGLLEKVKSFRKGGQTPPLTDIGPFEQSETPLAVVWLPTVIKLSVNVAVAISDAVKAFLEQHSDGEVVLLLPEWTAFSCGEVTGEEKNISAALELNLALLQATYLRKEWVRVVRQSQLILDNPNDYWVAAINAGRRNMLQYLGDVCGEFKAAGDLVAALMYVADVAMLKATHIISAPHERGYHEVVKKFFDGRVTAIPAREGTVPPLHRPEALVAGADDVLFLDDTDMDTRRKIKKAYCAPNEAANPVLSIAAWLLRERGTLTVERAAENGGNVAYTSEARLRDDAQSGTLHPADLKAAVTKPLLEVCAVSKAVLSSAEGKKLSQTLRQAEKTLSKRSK

[8] = molecular target: T4, Tyrosyl-tRNA synthetase, putative (Trypanosoma cruzi (strain CL Brener)); test: Trypanosoma cruzi tyrosyl tRNA synthetase (TcYRS) SOP; assay type: functional; conditions: 30 µM
[9] = molecular target: Chromo domain-containing protein 1 (Saccharomyces cerevisiae (strain ATCC 204508 / S288c) (Baker's yeast)) (UniProt P32657); test: ScCHD-1 Enzyme Inhibition Assay; assay type: functional; conditions: 30 µM; further: in the data most compounds retested in dose-response had high values
Chain of Chromo domain-containing protein 1 (Saccharomyces cerevisiae (strain ATCC 204508 / S288c) (Baker's yeast)) (P32657 whole entry, the tested form may be a part): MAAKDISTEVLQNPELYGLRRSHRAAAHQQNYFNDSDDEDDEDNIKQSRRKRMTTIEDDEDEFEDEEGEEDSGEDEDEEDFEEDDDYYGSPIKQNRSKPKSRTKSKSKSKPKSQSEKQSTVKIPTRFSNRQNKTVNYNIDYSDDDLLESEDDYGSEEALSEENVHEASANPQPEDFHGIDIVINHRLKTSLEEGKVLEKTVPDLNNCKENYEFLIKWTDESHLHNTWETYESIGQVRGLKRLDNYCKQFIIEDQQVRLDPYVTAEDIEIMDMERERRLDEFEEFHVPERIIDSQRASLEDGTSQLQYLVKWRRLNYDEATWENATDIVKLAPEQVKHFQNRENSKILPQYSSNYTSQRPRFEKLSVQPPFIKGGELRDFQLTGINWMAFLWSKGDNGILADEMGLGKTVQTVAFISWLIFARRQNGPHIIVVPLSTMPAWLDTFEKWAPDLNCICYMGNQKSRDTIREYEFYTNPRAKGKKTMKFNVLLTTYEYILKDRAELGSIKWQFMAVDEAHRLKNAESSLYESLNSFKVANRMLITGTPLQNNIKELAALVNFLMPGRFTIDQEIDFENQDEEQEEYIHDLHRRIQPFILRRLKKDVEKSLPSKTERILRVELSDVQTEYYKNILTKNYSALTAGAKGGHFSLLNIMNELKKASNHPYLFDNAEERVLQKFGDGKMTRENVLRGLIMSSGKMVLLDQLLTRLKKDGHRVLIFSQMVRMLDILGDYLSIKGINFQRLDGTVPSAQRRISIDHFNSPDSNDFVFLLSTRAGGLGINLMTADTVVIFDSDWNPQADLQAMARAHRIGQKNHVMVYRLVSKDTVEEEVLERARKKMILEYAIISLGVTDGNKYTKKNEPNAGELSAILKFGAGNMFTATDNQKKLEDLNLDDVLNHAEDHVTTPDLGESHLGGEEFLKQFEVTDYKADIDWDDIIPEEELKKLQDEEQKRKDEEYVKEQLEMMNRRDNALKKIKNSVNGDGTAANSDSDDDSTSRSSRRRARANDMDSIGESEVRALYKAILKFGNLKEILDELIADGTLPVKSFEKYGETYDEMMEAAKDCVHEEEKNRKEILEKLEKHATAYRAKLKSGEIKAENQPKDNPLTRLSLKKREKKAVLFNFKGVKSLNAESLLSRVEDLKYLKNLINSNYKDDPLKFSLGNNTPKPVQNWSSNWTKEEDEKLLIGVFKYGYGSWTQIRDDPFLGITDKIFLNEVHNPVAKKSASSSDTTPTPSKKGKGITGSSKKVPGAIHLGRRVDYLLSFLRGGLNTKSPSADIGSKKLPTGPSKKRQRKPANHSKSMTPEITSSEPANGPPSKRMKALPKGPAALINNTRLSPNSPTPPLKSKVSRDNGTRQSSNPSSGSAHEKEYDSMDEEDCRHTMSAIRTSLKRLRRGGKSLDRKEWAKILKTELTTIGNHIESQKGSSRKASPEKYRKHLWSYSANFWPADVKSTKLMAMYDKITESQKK

Chain of Protein translocase subunit SecA (Escherichia coli (strain K12)) (P10408 whole entry): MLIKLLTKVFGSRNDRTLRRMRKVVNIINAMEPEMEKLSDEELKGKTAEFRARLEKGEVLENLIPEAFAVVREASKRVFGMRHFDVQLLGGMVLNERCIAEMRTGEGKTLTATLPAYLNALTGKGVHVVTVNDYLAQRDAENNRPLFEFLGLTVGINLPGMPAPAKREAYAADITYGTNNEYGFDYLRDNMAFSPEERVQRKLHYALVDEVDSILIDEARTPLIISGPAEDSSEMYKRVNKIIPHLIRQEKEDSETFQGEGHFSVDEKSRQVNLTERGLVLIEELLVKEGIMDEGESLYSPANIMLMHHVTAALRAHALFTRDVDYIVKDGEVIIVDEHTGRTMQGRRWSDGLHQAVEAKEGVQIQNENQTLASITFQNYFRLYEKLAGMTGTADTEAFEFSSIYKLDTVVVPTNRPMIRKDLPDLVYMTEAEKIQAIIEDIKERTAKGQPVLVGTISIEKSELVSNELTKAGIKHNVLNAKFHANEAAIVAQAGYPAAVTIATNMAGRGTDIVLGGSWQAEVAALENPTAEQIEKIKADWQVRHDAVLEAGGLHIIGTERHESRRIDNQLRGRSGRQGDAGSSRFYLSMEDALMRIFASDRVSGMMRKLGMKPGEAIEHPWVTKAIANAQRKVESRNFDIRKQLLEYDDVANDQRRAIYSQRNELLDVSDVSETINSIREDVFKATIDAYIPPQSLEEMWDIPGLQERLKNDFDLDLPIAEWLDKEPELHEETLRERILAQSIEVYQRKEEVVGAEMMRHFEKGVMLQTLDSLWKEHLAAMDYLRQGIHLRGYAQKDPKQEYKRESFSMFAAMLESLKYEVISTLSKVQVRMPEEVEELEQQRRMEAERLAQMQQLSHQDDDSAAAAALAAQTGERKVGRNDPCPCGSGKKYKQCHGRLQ

SMILES | Percent Effect [1] | Percent Effect [2] | Percent Effect [3] | Percent Effect [4] | Percent Effect (Trypanosoma cruzi) | Percent Effect [5] | Percent Effect [6] | Percent Effect (Homo sapiens) | Percent Effect [7] | Percent Effect [8] | Percent Effect [9]
COC(=O)CCN1CCCC1c1cccc2c1OCCO2 (configuration not stated) | -3.03% | -2.67% | -0.184% | 36% | -0.682% | -2.6% | -1.92% | 5.8% | 3.83% | 3.7% | 3.53%
CCOc1cccc2c1OCC(C(=O)NS(=O)(=O)Cc1ccccc1)=C2 | -2.71% | 0% | 1.17% | -4.5% | -8.59% | 24.9% | 2.52% | 24.4% | -10.3% | -6.17% | -6.55%
Cc1cnn(CC2CCCN2C(=O)c2cccc(CC#N)c2)c1 (configuration not stated) | -3.75% | 2.53% | 0.139% | -0.305% | 8.03% | 0% | -0.0819% | -5.56% | 0.493% | 1.27% | -2.19%
Cc1nc2ccccn2c1CN(Cc1cccnc1)CC1CCCO1 (configuration not stated) | -1.83% | -2.74% | 2.15% | 0.744% | -6.27% | 0.455% | 7.63% | 13.7% | -2.15% | -2.5% | -1.23%
O=C(CCN1C(=O)CCC1=O)Nc1cnn(-c2ccccc2Cl)c1 | -6.27% | 10.8% | 6.39% | 1.29% | -7.52% | -0.185% | 5.92% | 20.3% | 4.95% | 6.1% | 4.56%
O=C(Nc1cc(C(F)(F)F)c[nH]c1=O)c1ccco1 | -2.24% | -2.63% | 19.1% | 5.92% | 0.28% | -15.5% | 10.9% | -15.5% | 6.4% | 6.17% | 0.552%
Cc1ccc2c(n1)N(CCn1cccn1)CCN(C(=O)NC1CC1)C2 | -4.03% | 10.8% | -7.12% | 26.1% | 6.55% | -1.24% | 18.1% | -2.83% | 5.38% | 16.1% | -4.31%
c1ccc(-c2noc3c2CN(CC2CC2)CC3)cc1 | -4.27% | 2.74% | -7.86% | -1.17% | -0.979% | -0.455% | 6.92% | 11.2% | 4.3% | 10% | 0.0734%
CN(C)C(=O)COC[C@]12COC[C@H]1CN(Cc1ccoc1)C2 | -2.44% | 2.7% | -3.89% | 10.2% | 5.77% | 7.69% | 2.49% | 5.51% | 4.3% | 1.24% | -5.77%
Cc1nnc(CN2CCN(CCOc3ccccc3C#N)CC2)n1C | -5% | 13.2% | -7.44% | 8.94% | 5.7% | 1.44% | 7.87% | 5.78% | 3.45% | 16.1% | -3.26%
Cc1cnn(CC2CCCN2Cc2coc(-c3cccs3)n2)c1 (configuration not stated) | -6.03% | 0% | 3.45% | -6.51% | -1.37% | 0.909% | 1.77% | 5.98% | 2.15% | 10% | -1.19%
CC(C)c1cc(NC(=O)CN2CCc3cncnc3C2)on1 | -5.41% | 10.4% | -22.4% | 3.99% | 1.31% | -5.34% | 4.39% | -5.17% | 16.5% | 21.9% | -6.84%
Cc1nsc(N2CCCN(c3nc(C4CC4)ns3)CC2)n1 | -2.5% | 11% | 9.09% | 5.05% | 4.9% | 19.1% | 10.1% | 5.1% | 1.07% | 5% | -4.56%
Cc1noc(C2CCCN(C(=O)c3ccc(Br)cc3F)C2)n1 (configuration not stated) | -5.32% | 10.4% | 2.06% | 2.58% | 6.95% | 2.74% | 6.87% | -5.04% | 1.91% | 18.8% | -19.5%
CCCn1nccc1C(=O)N1CCCN(CCCc2ccccc2)CC1 | -5.36% | 11% | -4.71% | 8.5% | 7.14% | -4.79% | 16.2% | 4.05% | 7.29% | 8.64% | -1.42%
Cc1csc2c(=O)n3c(nc12)CCN(C(=O)c1cccnc1)CC3 | -2.51% | 9.46% | 13.3% | -1.07% | 4.94% | -1.16% | 8.27% | 4.21% | 4.3% | 6.49% | -13%
COCCN1C(=O)CC(N2CCN(c3ccc(F)cc3)CC2)C1=O (configuration not stated) | 0.82% | 10.5% | 2.05% | -7.33% | -0.0974% | -1.18% | 10.3% | 14.5% | -3.19% | 5.2% | -4.78%
